Several values for one entry are separate records, joined by “and”; a condition that tells them apart may be missing. Identical values can stand only once. About 83,000 compounds went through this panel and 20% of them were active in at least one assay; those are over-represented in the sample as a whole.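 Note: values are percent growth. 100 is the growth of untreated cells, values between 100 and 0 indicate rising inhibition; between -100 and 0 indicates cell death.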 Activity calls are given as the source filed them. The calls were made as follows: active = growth percent below 10; inactive = the rest.
Key:
Assay in all cases: NCI-60 one-dose screen, 48 h (100 = growth as untreated, 0 = no growth, -100 = all killed)
[1] = tested on: SR leukemia; conditions: 10 µM unless noted
[2] = tested on: RPMI-8226 leukemia; conditions: 10 µM unless noted
[3] = tested on: OVCAR-8 ovarian; conditions: 10 µM unless noted
[4] = tested on: OVCAR-5 ovarian; conditions: 10 µM unless noted
[5] = tested on: OVCAR-4 ovarian; conditions: 10 µM unless noted
[6] = tested on: SK-OV-3 ovarian; conditions: 10 µM unless noted
[7] = tested on: IGROV1 ovarian; conditions: 10 µM unless noted
[8] = tested on: HS 578T breast; conditions: 10 µM unless noted
[9] = tested on: NCI/ADR-RES ovarian; conditions: 10 µM unless noted
[10] = tested on: T-47D breast; conditions: 10 µM unless noted
[11] = tested on: BT-549 breast; conditions: 10 µM unless noted
[12] = tested on: SW-620 colon; conditions: 10 µM unless noted
[13] = tested on: MCF7 breast; conditions: 10 µM
[14] = tested on: HCT-116 colon; conditions: 10 µM unless noted
[15] = tested on: HCC-2998 colon; conditions: 10 µM unless noted
[16] = tested on: KM12 colon; conditions: 10 µM unless noted
[17] = tested on: OVCAR-3 ovarian; conditions: 10 µM unless noted
[18] = tested on: MDA-MB-435 melanoma; conditions: 10 µM unless noted

| Compound | growth [1] | growth [2] | growth [3] | growth [4] | growth [5] | growth [6] | growth [7] | growth [8] | growth [9] | growth [10] | growth [11] | growth [12] | growth [13] | growth [14] | growth [15] | growth [16] | growth [17] | growth [18] |
| --- | --- | --- | --- | --- | --- | --- | --- | --- | --- | --- | --- | --- | --- | --- | --- | --- | --- | --- |
| Cc1cc(N)c2ccccc2[n+]1CCCCCCCCCC[n+]1c(C)cc(N)c2ccccc21 | -53% (active) and 3.2% (active) | 9.49% (active) and -11.6% (active) | 26.8% (inactive) | -58.1% (active) | 21.2% (inactive) and 19.8% (inactive) | 9.8% (active) and -29.2% (active) | 4.94% (active) and -18.4% (active) | 34.7% (inactive) | 66.2% (inactive) and 64.1% (inactive) | 5.34% (active) and -12.1% (active) | -29% (active) and -15.7% (active) | 11.6% (inactive) and 18.1% (inactive) | 11.9% (inactive) and -3.39% (active) | 4.6% (active) and 3.4% (active) | 0.513% (active) | -48.4% (active) and 6.86% (active) |  |  |
| NC(=S)N/N=C\c1nccc2c(C(F)(F)C(F)(F)C(F)(F)F)cccc12 | -29.4% (active) | -11% (active) | -0.116% (active) | 42.3% (inactive) |  | -21.8% (active) | 5.98% (active) | 50.7% (inactive) | -11.6% (active) | 4.05% (active) | 41.4% (inactive) | 28.6% (inactive) | 11.5% (inactive) | 17.4% (inactive) | 13.3% (inactive) |  | 4.2% (active) | 23.4% (inactive) |
| Cc1ccc(C(=Nc2ccccc2)N=P(c2ccccc2)(c2ccccc2)c2ccccc2)cc1 |  | -38.6% (active) | 6.99% (active) | -5.4% (active) | 29% (inactive) | -66.3% (active) | -68.5% (active) | -45.8% (active) | -10.4% (active) | -33.4% (active) | -26.9% (active) | -40.7% (active) | -39.7% (active) | -37.8% (active) | -71.6% (active) |  |  | -76.4% (active) |
| CN(Cc1cnc2nc(N)nc(N)c2n1)c1ccc(C(=O)NC(CCC(=O)O)C(=O)O)cc1 (stereo not drawn) |  | 37.3% (inactive) | 24% (inactive) | 44.9% (inactive) | 61.3% (inactive) | 59.3% (inactive) | 31.2% (inactive) | 76.6% (inactive) | 26.7% (inactive) | 67.6% (inactive) | 48.4% (inactive) | 27.5% (inactive) | 24.3% (inactive) | 20.6% (inactive) | 27.7% (inactive) | 32.4% (inactive) | 37.8% (inactive) | 30.6% (inactive) |
| Cc1cc2nc(CS)[nH]c2cc1C | 45.9% (inactive) | 28.7% (inactive) | 96.5% (inactive) | 96.8% (inactive) | 85.5% (inactive) | 87.1% (inactive) | 74.5% (inactive) | 103% (inactive) | 95.7% (inactive) | 74.3% (inactive) |  | 84.7% (inactive) | 82.9% (inactive) |  | 102% (inactive) | 88% (inactive) |  | 90.9% (inactive) |
| CC1SC(=S)N(c2ccc(Cl)cc2)C1=O (stereo not drawn) |  | 94.8% (inactive) and 79.6% (inactive) | 101% (inactive) | 91.3% (inactive) and 89.6% (inactive) | 97.5% (inactive) and 91.3% (inactive) | 117% (inactive) and 99.4% (inactive) | 128% (inactive) and 92.5% (inactive) | 161% (inactive) and 132% (inactive) | 103% (inactive) | 73.9% (inactive) and 62.8% (inactive) | 106% (inactive) and 86.2% (inactive) | 109% (inactive) and 113% (inactive) | 96.9% (inactive) and 79.9% (inactive) | 100% (inactive) and 93.4% (inactive) | 90.7% (inactive) | 94.6% (inactive) and 108% (inactive) | 93.3% (inactive) and 97.7% (inactive) | 106% (inactive) and 99.8% (inactive) |
| Cc1ccc2c(ccc3c[n+]4c5ccccc5ccc4n32)c1 | -12.5% (active) | 31.7% (inactive) | 3.22% (active) | 47.6% (inactive) | -35.4% (active) | 0.442% (active) | 27% (inactive) |  | 70.3% (inactive) | -24.7% (active) | -2.45% (active) | 7.65% (active) | 0.326% (active) | 7.17% (active) | -34.9% (active) | -8.63% (active) |  | -27.5% (active) |
| CCCCCCCCCCCCCCCCCCOP(=O)([O-])OC1CC[N+](C)(C)CC1 | 3.18% (active) and -3.35% (active) | 6.44% (active) and -36.6% (active) | 49.6% (inactive) | -24.1% (active) and -61.2% (active) | 65.2% (inactive) | 35.9% (inactive) and 48.2% (inactive) | -61.7% (active) | 11.8% (inactive) | 73.5% (inactive) and 54.9% (inactive) | -18.4% (active) and 2.5% (active) | 24.3% (inactive) and -14.9% (active) | 46.3% (inactive) and 25% (inactive) | 38.5% (inactive) and 18.4% (inactive) | 19.5% (inactive) and -41.9% (active) | 5.08% (active) and -75.7% (active) | -44.2% (active) and -95.1% (active) |  |  |
| CCCCCCC(C)c1ccccc1O (stereo not drawn) (tested in a mixture with another compound) |  | 95.6% (inactive) | 110% (inactive) | 104% (inactive) |  |  | 111% (inactive) | 101% (inactive) | 98.6% (inactive) | 94.8% (inactive) | 108% (inactive) | 103% (inactive) | 116% (inactive) |  | 103% (inactive) | 107% (inactive) | 111% (inactive) |  |
| S=C(N/N=C/c1ccccn1)Nc1ccccn1 | -29% (active) | -2.91% (active) | 14.2% (inactive) | 49.2% (inactive) |  | 36.4% (inactive) | 27% (inactive) | 97.4% (inactive) | 7.98% (active) | 31% (inactive) | 38.1% (inactive) | 32.8% (inactive) | 14.3% (inactive) | 1.18% (active) | 25.2% (inactive) | 29.7% (inactive) | -0.151% (active) |  |
| CN(C)CCOc1ccc2c(c1)C(=O)/C(=C\c1ncc([N+](=O)[O-])n1C)C2 |  | 9.88% (active) | 1.01% (active) | -21.1% (active) | -49.1% (active) | -42.6% (active) | -47.7% (active) | 21.1% (inactive) | -1.71% (active) | 25.4% (inactive) |  | -31.6% (active) | -30.7% (active) | -5.59% (active) | -86.1% (active) | -68% (active) | -59% (active) |  |
| CN1c2ccccc2C(C)(C)C12C=Cc1cc(O)ccc1O2 (stereo not drawn) |  | -22.8% (active) | 67.3% (inactive) | 82.5% (inactive) | 72.9% (inactive) | 71.4% (inactive) | -7.4% (active) | -7.66% (active) | 26.4% (inactive) | 40.2% (inactive) | 33.2% (inactive) | 46.9% (inactive) | 5.47% (active) |  | 83.2% (inactive) | 18.7% (inactive) | 4.21% (active) | -66.4% (active) |
| O=C(O)C1C2CC3C(OC(=O)C31)C2Br (stereo not drawn) | 97.3% (inactive) and 101% (inactive) | 102% (inactive) and 106% (inactive) | 97.8% (inactive) and 100% (inactive) | 103% (inactive) and 100% (inactive) | 114% (inactive) and 89.8% (inactive) | 95.8% (inactive) and 105% (inactive) | 103% (inactive) and 114% (inactive) |  | 103% (inactive) and 100% (inactive) | 98.7% (inactive) and 96% (inactive) | 99.4% (inactive) and 93.2% (inactive) | 94.7% (inactive) and 94.8% (inactive) | 88.7% (inactive) and 93.8% (inactive) | 94.1% (inactive) and 101% (inactive) | 88.8% (inactive) and 96.8% (inactive) |  |  | 109% (inactive) and 95.4% (inactive) |
| CCC(=O)Sc1ccccc1C(=O)Nc1ccc(Cl)cc1 | 26.3% (inactive) | 35% (inactive) | 78.8% (inactive) | 110% (inactive) | 44.5% (inactive) | 87.3% (inactive) | 71.2% (inactive) |  | 52.6% (inactive) | 45.1% (inactive) | 10.2% (inactive) | 17.5% (inactive) | 19% (inactive) | 25.8% (inactive) | 85.7% (inactive) |  |  | 25.9% (inactive) |

From PubChem BioAssay (NCI)
